Test [1] is described as follows: NCI Yeast Anticancer Drug Screen. Data for the rad50 strain (AID 155).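 Also: 0% = growth of vehicle-only cultures of the same strain.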 The settings on record: S. cerevisiae rad50 strain growth inhibition, hits give high values; at 50.0 µM unless noted. In a few lines: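 DNA repair mutant yeast, compound exposure, growth read-out; inhibition is taken relative to vehicle.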
Test [2] is described as follows: NCI Yeast Anticancer Drug Screen. Data for the mec2-1 strain (AID 157). The settings on record: S. cerevisiae mec2-1 strain, hits give high values; at 50.0 µM unless noted. In a few lines:
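mec2-1 yeast strain, carrying an alteration in DNA damage repair or cell cycle control, was exposed to compounds; growth inhibition was measured relative to vehicle-treated controls.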

The nature of test [3]: NCI Yeast Anticancer Drug Screen. Data for the sgs1 mgt1 strain (AID 161).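 Also: 0% = growth of cultures given vehicle only.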 The settings on record: S. cerevisiae sgs1 mgt1 strain, hits give high values; at 50.0 µM unless noted. In a few lines:
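This yeast growth screen uses a strain with defined DNA-repair lesions; compound-treated growth is compared with vehicle-treated growth.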

Test [4] is described as follows: NCI Yeast Anticancer Drug Screen. Data for the cln2 rad14 strain (AID 165).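 Also: 0% = growth equal to vehicle treated cultures.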 The following applies: S. cerevisiae cln2 rad14 strain, hits give high values; at 50.0 µM unless noted. Summed up: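 Yeast carrying cln2 and rad14 alterations (cell cycle control and DNA damage repair) were exposed to compounds. Growth inhibition was measured against vehicle-treated controls.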

The nature of test [5]: NCI Yeast Anticancer Drug Screen. Data for the bub3 strain (AID 167). The following applies: S. cerevisiae bub3 mutant strain, hits give high values; at 50.0 µM unless noted. In a few lines: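 In this screen, a yeast mutant lacking normal mitotic checkpoint function is challenged with compound. Relative growth versus vehicle gives the inhibition value.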
Test [6] in a line: NCI Yeast Anticancer Drug Screen. Data for the mlh1 rad18 strain (AID 175). The settings on record: S. cerevisiae mlh1 rad18 strain growth inhibition, hits give high values; at 50.0 µM unless noted. In a few lines: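 Growth inhibition of the yeast strain was measured after compound exposure and expressed relative to vehicle-treated controls. The strain carries defined defects in DNA damage repair.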

About 79,000 compounds went through this panel and 15% of them were active in at least one assay; those are over-represented in the sample as a whole. A number with no mark means an inactive call. Calls of active or inactive are those of the source. Rule as the data show it: active = growth inhibition above about 70%; inactive = the rest.

With `CCCCCCCCCCCCCCCCCCNC(=S)N/N=C/c1ccccc1[N+](=O)[O-]`, the growth inhibition is -17.1% in test [1]; 2.75% in test [2]; -20.1% in test [3]; 4.95% in test [4]; -13.1% in test [5]; -7.65% in test [6].

As to `O=C1NCC2(CCNCC2)N1`, the growth inhibition in test [1] is -10.3%; in test [2], 16.7%; in test [3], 6.45%; in test [4], 15.6%; in test [5] it was 11.1%; in test [6], -70.6%.

With `Cc1nc2c(c(=O)[nH]1)C(c1ccccc1)C(C)(C)O2` (stereo not given), the growth inhibition in test [1] is 3.6%; in test [2], -23.3%; in test [3], -3.6%; in test [4], -4.5%; in test [5], 6.15%; in test [6], 6.85%.

On to `N=c1ccccn1C(=O)C1=Cc2cc(Cl)cc(Cl)c2OC1`, for which the growth inhibition in test [1] was -15.6%; in test [2], 0.75%; in test [3] it was -1.85%; in test [4], -25.8%; in test [5], 7.65%; in test [6] it was -2.25%.

In the case of `O=S=Nc1c(Cl)cc(Cl)cc1Cl`, the growth inhibition in test [1] was 1.1%; in test [2] it was -20.1%; in test [3], 1.55%; in test [4], -18.6%; in test [5] it was 11.7%; in test [6], -0.6%.

For `Cn1c(=O)c2[nH]c(Nc3cccc(Cl)c3)nc2n(C)c1=O`, the growth inhibition is -26.3% in test [1]; 8.75% in test [2]; -18.8% in test [3]; -13.2% in test [4]; -1.85% in test [5]; 17.1% in test [6].

For `CC(=O)NC(CCC(C)C)C(=O)O` (stereo not given), the growth inhibition is -0.05% in test [1]; 25.2% in test [2]; 4.75% in test [3]; -13.6% in test [4]; 15.6% in test [5]; -7.35% in test [6].

Regarding `O=C1[C@H]2ON(c3ccccc3)C(c3ccccc3)[C@H]2C(=O)N1c1ccc(Cc2ccc(N3C(=O)[C@@H]4ON(c5ccccc5)C(c5ccccc5)[C@@H]4C3=O)cc2)cc1` (stereo not given in full), the growth inhibition in test [1] is 3.1%; in test [2], 3.45%; in test [3] it was 12.6%; in test [4], 21.5%; in test [5] it was 26.5%; in test [6] it was 11.8%.

`CC1=Nc2ccc([N+](=O)[O-])cc2C1(C)C`: the growth inhibition in test [1] was -0.35%; in test [2], 5.1%; in test [3] it was -7.55%; in test [4], -2.15%; in test [5], -16.1%; in test [6], -5.45%.

Turning to `CC(=O)O[C@@H]1C(=O)C=C(C)[C@@H]2[C@@H](OC(=O)C=C(C)C)[C@H]3OC(=O)C[C@H]4[C@@H](C)[C@@H](O)[C@]5(O)OC[C@]34[C@H]5[C@@]12C`, the growth inhibition in test [1] was 87.4% (active); in test [2], 71.5% (active); in test [3] it was 71.8% (active); in test [4], 88.5% (active); in test [5], 79.5% (active); in test [6], 91.8% (active).

In the case of `CSc1nc2c(nc(N)n2C2OCC(O)C(O)C2O)c(=O)n1C` (stereo not given), the growth inhibition was 12.1% in test [1]; 14.1% in test [2]; 22.6% in test [3]; 32.6% in test [4]; 17.9% in test [5]; 32.2% in test [6].

`C/C(=N/NC(N)=O)C1CCc2ccccc2C1` (stereo not given): the growth inhibition in test [1] is 43%; in test [2] it was -6.9%; in test [3] it was 3.2%; in test [4], 1.95%; in test [5], 7.8%; in test [6] it was 22.9%.

As to `CN1c2ccccc2N(C)C23N(C)c4ccccc4N(C)C12N(C)c1ccccc1N3C` (stereo not given), the growth inhibition in test [1] is -33%; in test [2], 1.8%; in test [3], -67.4%; in test [4], 18.7%; in test [5], -22.1%; in test [6], -20.9%.

On to `COC(C(=O)NN)c1ccccc1` (stereo not given), for which the growth inhibition is -25.1% in test [1]; -60.5% in test [2]; -59.8% in test [3]; -43.5% in test [4]; -35.5% in test [5]; -35.8% in test [6].

On to `CCOC(=O)C(CC/C=C\c1ccccc1)N1CCC[C@H]1C(=O)OC` (stereo not given in full), for which the growth inhibition in test [1] is -7.9%; in test [2] it was -5%; in test [3], -11.9%; in test [4], 9.55%; in test [5] it was 2.75%; in test [6], -13.3%.

Turning to `CC1=C(C(=O)Nc2ccccc2)C(c2ccc(N(C)C)cc2)C(C(=O)Nc2ccccc2)=C(C)N1`, the growth inhibition in test [1] was -13.7%; in test [2] it was 7.4%; in test [3], -6.3%; in test [4] it was 24.4%; in test [5], -6.8%; in test [6], 15.8%.

With `CC(C)=CCCC(C)CCO` (stereo not given), the growth inhibition in test [1] is -5.1%; in test [2] it was -4.75%; in test [3] it was -15.4%; in test [4], 16.4%; in test [5], -16.6%; in test [6] it was 3.25%.

As for `Nc1nnc2nc(CC(=O)c3ccc(Cl)c(Cl)c3)/c(=C/C(=O)c3ccc(Cl)c(Cl)c3)n12`, the growth inhibition is 11.5% in test [1]; 12.3% in test [2]; -12.3% in test [3]; 17.2% in test [4]; 1.7% in test [5]; -10.2% in test [6].

As for `N#CC(c1ccccc1)c1ccc2ccccc2n1` (stereo not given), the growth inhibition in test [1] was 23.6%; in test [2], 7.4%; in test [3], 10.8%; in test [4], 2.6%; in test [5], 33.5%; in test [6], -0.9%.

On to `O=C(c1ccc(Cl)cc1)c1ccccc1C(=O)c1ccc(Cl)cc1`, for which the growth inhibition in test [1] was 0.8%; in test [2], -12.1%; in test [3], 6.6%; in test [4], -4.45%; in test [5], 23%; in test [6], 15.1%.

These data come from PubChem BioAssay (NCI).
